A selection: hits, their analogues and other compounds. The true share with any hit is near 19%.
HT1080 IDH1KD tx: toxicity to HT-1080 IDH1 knockdown cells (counter line); HT-1080 IDH1 knockdown viability, ATP luminescence, 48 h; Potency, µM (titrated, usually from 46.1 µM), for inactives: at the top dose activity, negative = toxicity, usual class: cytotoxic; 360,000 tested, 2% active; AID 686971;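 further: potency means the concentration at half of the fitted maximal effect; 0% = DMSO wells and -100% = cell-free medium wells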
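After a 2 h attachment period, IDH1KD HT-1080 cells took pin-transferred compound for 48 h at 37 °C; ATP-based luminescence after 10 min room-temperature reagent incubation reported viability.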
DT40 TDP1 CPT: growth inhibition of DT40 Tdp1-/-;hTDP1 cells with camptothecin (screen for TDP1 inhibitors). chicken DT40 Tdp1-/-;hTDP1 cells + 20 nM CPT, ATP luminescence, 48 h. Potency, µM (top dose mostly 46.2 µM), for inactives: top-dose activity change, negative = growth inhibition, usual class: inhibitors. 420,000 tested, 12% active. AID 686979; further: potency means the concentration at half of the fitted maximal effect; nearly all actives have a fitted effect of over 55% in size
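Chicken DT40 Tdp1-/- cells stably complemented with human TDP1 were seeded at 400 cells/well in medium containing 20 nM camptothecin, exposed to pin-transferred compounds, and grown at 37 °C for at least 48 hr. Viability was read as ATP luminescence.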
DT40 TDP1 no CPT: qHTS for Inhibitors of human tyrosyl-DNA phosphodiesterase 1 (TDP1): qHTS in cells in absence of CPT | AID 686978, 2013 | DT40 Tdp1-/- hTDP1 cells, no CPT, ATP luminescence, 48 h | 420,000 tested, 15% active | Potency, µM (titrated, usually from 46.2 µM), inactives show at the top dose activity change, negative = growth inhibition, actives largely listed as inhibitors; further: potency means the concentration at half of the fitted maximal effect; nearly all actives have a fitted effect of over 55% in size
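Seeded 400 DT40-hTDP1 cells/well (vehicle DMSO, no 20 nM CPT); pinned compounds; ≥48 hr at 37 °C; CellTiter-Glo luminescence as viability measure.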
IL1B secr inh: inflammasome signaling inhibition, IL-1 beta readout | THP-1 LPS/ATP IL-1B secretion, AlphaLISA, 16 h; stronger effect = lower value | activity change, % at 57.5 µM | 360,000 tested, 4.7% active | AID 743279; in the data active means activity change below about -50%; inconclusive means mostly about -30% to -49%
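THP-1 cells pretreated 1 hr with compounds (up to 57.5 uM final), then stimulated with LPS (250 ng/mL final) plus ATP (1.25 mM final); secreted IL-1B measured by AlphaLISA after 16 hr, decreased signal indicating inhibition.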
HT1080NT lethal: kills 2HG-producing HT-1080-NT fibrosarcoma cells; AID 686970; HT-1080-NT fibrosarcoma viability, CellTiter-Glo ATP luminescence, 48 h; 360,000 tested, 1.6% active; Potency, µM (series often up to 46.1 µM), inactives show at the highest dose activity, negative = less viability, usual class: cytotoxic;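 further: NT is the 2HG producing partner of a matched IDH1 knockdown line; potency means the concentration at half of the fitted maximal effect; 0% = DMSO-treated cells and -100% = media-only wells without cells; nearly all actives have a fitted effect of over 55% in size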
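A 48-hour cytotoxicity screen used HT-1080-NT cells plated 2 hours before compound delivery. ATP-based CellTiter-Glo luminescence measured viability, normalized to DMSO and no-cell controls.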
Active calls of the source: *; [ ] = remark or other dose. Unless noted, the call rests on the fitted dose curve; in most records, active means well fitted curve in the direction sought with a large enough effect; inconclusive means small, poorly fitted or top-dose-only effect, or another doubt; inactive means no such curve, though single readings can be large; an effect the other way counts as inactive or inconclusive. Unless noted, on the % scale 0 is the no-effect control and ±100 the full control effect.

Screening O=C(c1cccc(F)c1)N1CCC2(CC1)CN(c1ccccn1)C2 returned DT40 TDP1 CPT 15µM* and DT40 TDP1 no CPT inconclusive.
Screening COc1ccc(CCN2CC(C(=O)NCc3cccc(F)c3)CCC2=O)cc1 (configuration not stated) returned HT1080 IDH1KD tx 11%, DT40 TDP1 CPT -2%, DT40 TDP1 no CPT -17%, IL1B secr inh 5 and HT1080NT lethal 10%.
C[N+]1(C2CCC3CCCC2C3O)CCCCC1 (configuration not stated) was read as HT1080 IDH1KD tx 14%, DT40 TDP1 CPT -9%, DT40 TDP1 no CPT -15%, IL1B secr inh 6 and HT1080NT lethal 12%.
Screening COC(=O)[C@]1(C)N[C@H](c2ccc(-c3cccc(Cl)c3)cc2)[C@@H]2C(=O)N(C)C(=O)[C@@H]21 returned HT1080 IDH1KD tx -3%, DT40 TDP1 CPT inconclusive, DT40 TDP1 no CPT inconclusive, IL1B secr inh -24 and HT1080NT lethal 0%.
Screening CCN1CCN(CCCOc2ccc(-c3ccccc3)cc2)CC1 returned HT1080 IDH1KD tx inconclusive, DT40 TDP1 CPT inconclusive, DT40 TDP1 no CPT inconclusive, IL1B secr inh -56* and HT1080NT lethal inconclusive.
Screening CC(CCc1ccccc1)NC(=O)CN1C(=O)NC2(CCCCC2C)C1=O (configuration not stated) returned HT1080 IDH1KD tx 0%, DT40 TDP1 CPT -1%, DT40 TDP1 no CPT -28%, IL1B secr inh 5 and HT1080NT lethal 12%.
For CC(=O)NC(Cc1ccc(F)c(F)c1)C(=O)NC1CCN(C(=O)c2ccc(Cl)cc2)CC1 (configuration not stated) the results were HT1080 IDH1KD tx 0%, DT40 TDP1 CPT -1%, DT40 TDP1 no CPT -12%, IL1B secr inh -6 and HT1080NT lethal 1%.
For CC(C)n1cc(/C=N/NC(=O)COc2cccc3cccnc23)c2ccccc21 the results were HT1080 IDH1KD tx inconclusive, DT40 TDP1 CPT inconclusive, DT40 TDP1 no CPT inconclusive, IL1B secr inh -78* and HT1080NT lethal inconclusive.
O=C(CN1C(=O)NC(c2ccccc2)(c2ccccc2)C1=O)NCc1ccc(F)cc1 was read as HT1080 IDH1KD tx 0%, DT40 TDP1 CPT inconclusive, DT40 TDP1 no CPT -18%, IL1B secr inh -55* and HT1080NT lethal -10%.
CC1(C)N=C(N)N=C(N)N1c1ccc(OCC(=O)N2CCOCC2)cc1 was read as HT1080 IDH1KD tx 6.5µM*, DT40 TDP1 CPT inconclusive, DT40 TDP1 no CPT inconclusive, IL1B secr inh -12 and HT1080NT lethal 23µM*.
Screening Cc1ccc(OCc2nc(C#N)c(NCc3ccc4c(c3)OCO4)o2)cc1 returned HT1080 IDH1KD tx -1%, DT40 TDP1 CPT inconclusive, DT40 TDP1 no CPT inconclusive, IL1B secr inh -64* and HT1080NT lethal -15%.
`Cc1ccc(-n2c(SCC(=O)N3CCOCC3)nnc2-c2cccnc2)cc1` gave HT1080 IDH1KD tx 5%, DT40 TDP1 CPT 1%, DT40 TDP1 no CPT -6%, IL1B secr inh -23 and HT1080NT lethal 17%.
For O=S(=O)(c1cccc(Cl)c1)N1CCSc2ccccc21 the results were HT1080 IDH1KD tx -1%, DT40 TDP1 CPT -12%, DT40 TDP1 no CPT -4%, IL1B secr inh 18 and HT1080NT lethal -1%.
`CCN(CCCNS(=O)(=O)c1ccc2c(c1)CCN2C(C)=O)c1cccc(C)c1` gave HT1080 IDH1KD tx 0%, DT40 TDP1 CPT inconclusive, DT40 TDP1 no CPT inconclusive, IL1B secr inh -7 and HT1080NT lethal -6%.
Screening CCOC(=O)[C@]12CCCC=C1N(Cc1ccc3c(c1)OCO3)C(=O)[C@H](CC(=O)NCCCOC)C2 returned HT1080 IDH1KD tx 2%, DT40 TDP1 CPT -28%, DT40 TDP1 no CPT -27%, IL1B secr inh 10 and HT1080NT lethal 12%.
`Cc1nc2sc(-c3ccccc3)cc2c(=O)[nH]1` gave HT1080 IDH1KD tx inconclusive, DT40 TDP1 CPT inconclusive, DT40 TDP1 no CPT inconclusive, IL1B secr inh 24 and HT1080NT lethal inconclusive.
For Cc1occc1C(=O)N/N=C/C(Br)=C/c1ccccc1 the results were HT1080 IDH1KD tx -30%, DT40 TDP1 CPT 9.2µM*, DT40 TDP1 no CPT 12µM*, IL1B secr inh -78* and HT1080NT lethal -12%.
For CCOc1ccc(C(=O)NCc2ccc3c(c2)CCN3C(=O)c2ccccc2)cc1 the results were DT40 TDP1 CPT 13µM* and DT40 TDP1 no CPT 16µM*.
Cc1ccc2nc(SCC(=O)Nc3cc(C)on3)c(C)cc2c1 was read as HT1080 IDH1KD tx 9%, DT40 TDP1 CPT -6%, DT40 TDP1 no CPT -7%, IL1B secr inh -6 and HT1080NT lethal -4%.
CC(C)(C)NC(=S)Nc1ccc(Nc2ccccc2)cc1 was read as HT1080 IDH1KD tx 6.3µM*, DT40 TDP1 CPT 15µM*, DT40 TDP1 no CPT 16µM*, IL1B secr inh inconclusive and HT1080NT lethal 5.6µM*.
Screening O=S(=O)(Nc1ccc(-c2cn3c(n2)SCC3)cc1)c1cc(F)ccc1F returned HT1080 IDH1KD tx 3%, DT40 TDP1 CPT -14%, DT40 TDP1 no CPT inconclusive, IL1B secr inh -18 and HT1080NT lethal 2%.
COc1ccccc1NC(=O)Cn1c(=O)n(CCC(=O)NCC2CCCO2)c(=O)c2cc(OC)c(OC)cc21 (configuration not stated) was read as DT40 TDP1 CPT 9% and DT40 TDP1 no CPT -3%.
`CC(=O)N1c2ccc(S(=O)(=O)NCCC(=O)NCCc3ccc(C)cc3)cc2CC1C` (configuration not stated) gave HT1080 IDH1KD tx -27%, DT40 TDP1 CPT 21µM*, DT40 TDP1 no CPT inconclusive, IL1B secr inh 40 and HT1080NT lethal 0%.
C=CCn1c(=O)c(C(=O)NC(C)c2ccccc2)c(O)c2ccccc21 (configuration not stated) was read as HT1080 IDH1KD tx -5%, DT40 TDP1 CPT inconclusive, DT40 TDP1 no CPT -21%, IL1B secr inh 20 and HT1080NT lethal -1%.
`COC(=O)c1cccc(NC(=O)CC2C(=O)NCCN2C(=O)Nc2cc(C)cc(C)c2)c1` (configuration not stated) gave HT1080 IDH1KD tx -30%, DT40 TDP1 CPT -2%, DT40 TDP1 no CPT 0%, IL1B secr inh -62* and HT1080NT lethal -21%.
CCCCN(CC)Cc1c(O)ccc2c(-c3ccccc3)cc(=O)oc12 was read as HT1080 IDH1KD tx -3%, DT40 TDP1 CPT inconclusive, DT40 TDP1 no CPT inconclusive, IL1B secr inh -27 and HT1080NT lethal -1%.
CCOC(=O)N1CCC(N(CCN(C)C)C(=S)Nc2cccc(Cl)c2)CC1 was read as HT1080 IDH1KD tx 2%, DT40 TDP1 CPT inconclusive, DT40 TDP1 no CPT 1%, IL1B secr inh -28 and HT1080NT lethal 2%.
O=C(CSc1nc2ccccc2c(=O)n1Cc1ccco1)c1ccc(F)cc1 was read as HT1080 IDH1KD tx inconclusive, DT40 TDP1 CPT 12µM*, DT40 TDP1 no CPT 23µM*, IL1B secr inh 0 and HT1080NT lethal -5%.
